A selection: hits, their analogues and other compounds. The true share with any hit is near 2.2%.
EBNA-1 inh: EBNA-1 DNA-binding inhibitors, primary screen, biochemical, fluorescence polarization | 300,000 tested, 0.34% active | AID 1950, 2009 | inhibition, % at 14.8 µM; in the data active = inhibition above about 28%
NLRP3 yeast inh: NALP3 inflammasome inhibitors in reconstituted yeast, primary screen, luminescence, uHTS. Yeast reconstituted NLRP3/ASC/caspase-1, beta-gal luminescence, 24 h. inhibition, % at 10 µM. 330,000 tested, 0.39% active. AID 2825, 2010;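 active = inhibition of 50% or more; inactive = inhibition below 50%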
ZTA counter: counter-screen for EBNA-1 inhibitors: inhibitors of Epstein-Barr virus ZTA. P03206. ZTA-DNA binding, fluorescence polarization. inhibition, % at 11 µM. 320,000 tested, 0.15% active. AID 2234; in the data active = inhibition above about 33%
Target sequence (P03206 whole entry, looked up): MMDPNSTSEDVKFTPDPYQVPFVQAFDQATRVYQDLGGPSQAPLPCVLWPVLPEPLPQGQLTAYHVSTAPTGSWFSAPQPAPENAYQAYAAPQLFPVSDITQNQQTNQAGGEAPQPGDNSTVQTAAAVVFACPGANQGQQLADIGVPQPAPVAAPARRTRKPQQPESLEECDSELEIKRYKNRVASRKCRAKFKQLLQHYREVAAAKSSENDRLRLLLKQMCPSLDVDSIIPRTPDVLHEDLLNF
PolyA inhibitor: polyadenylation inhibitors in yeast reporter cells, primary screen, luminescence, S. cerevisiae. S. cerevisiae SKY197-pL101 polyadenylation reporter, beta-gal luminescence; efflux-impaired pdr1/pdr3 knockout yeast; score 100 = 6 SD above DMSO. activity score, % at 12 µM. 300,000 tested, 0.02% active. AID 1875, 2009;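 active = lowest replicate activity score at least 50, where 100 means six control SD above control mean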;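 note: yeast exposed to compound for 9 h at 30 °C; higher score means more reporter readthrough which indicates perturbed polyadenylation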
dFosB act: activators of delta FosB homodimer, primary screen, biochemical, fluorescence polarization, TAMRA-CDK5 oligo, single point; Protein FosB (Mus musculus), P13346; purified delta FosB; percent of positive-control signal above neutral wells; activation, % at 25 µM; 340,000 tested, 0.99% active; AID 493131, 2011;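 active = mean activation above about 17%, with every replicate also reaching it, limit read from the data, passing the limit was not always enough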
NALP1 yeast inh: NALP1 inflammasome inhibitors in reconstituted yeast, colorimetric, S. cerevisiae, triplicate retest; 280,000 tested, 0.61% active; S. cerevisiae NALP1/ASC/caspase-1 growth, X-gal OD620, 72 h; inhibition, % at 10 µM; in the data active = inhibition mostly above about 24%, no sharp cut-off; inactive = mostly below about 32%
NALP3 confirm: NALP3 inhibitors retested in yeast, confirmation, luminescence, single concentration. shares compounds with NLRP3 yeast inh. yeast expressing human NALP3. inhibition, % at 10 µM. 1,300 tested, 81% active; in the data active = inhibition above about 48%
Casp1 ASC ctr: CASP1-PYCARD signaling inhibition in yeast, confirmatory test, counterassay for NLRP3 inhibitor program, one-dose. AID 488784, 2010. shares compounds with NLRP3 yeast inh. 1,000 tested, 66% active. yeast expressing Caspase-1-ASC, luminescence counter screen. inhibition, % at 10 µM
NALP3 yeast rt: NALP3 inhibitors in yeast, repeat test, confirmation, luminescence, single concentration, retest. inhibition, % at 10 µM. yeast expressing human NALP3, luminescence read-out. AID 488794, 2010. shares compounds with NLRP3 yeast inh. 1,000 tested, 53% active
Of the large screens only hits and unclear results are named; the others gave an inactive call (follow-up assays come after a bar, where shown). Cut-off read from the data, not from the text of the source, unless noted: active = inhibition above about 50%; inactive = the rest.

O=C(c1ccc(S(=O)(=O)Nc2ccccc2F)cc1)N1CCN(c2ccccc2O)CC1	none (no result: NALP1 yeast inh)
CC(=O)c1sc(NC(=O)c2cccc(C)c2)nc1C	none
COc1ccc(N2CCN(C(CNC(=O)C3CCCCC3)c3ccco3)CC2)cc1 (configuration not stated)	none (no result: NALP1 yeast inh)
COc1cc2ccccc2cc1C(=O)N1CCN(c2ccccn2)CC1	NLRP3 yeast inh 52.3 | NALP3 confirm 86.9 | Casp1 ASC ctr 61.6 | NALP3 yeast rt 76.0
Cc1noc(C)c1CN1C(=O)NC2(CCc3ccccc3C2)C1=O (configuration not stated)	none (no result: NALP1 yeast inh)
CSc1ccc(-c2cc(=O)c3ccccc3o2)cc1	NLRP3 yeast inh 62 | NALP3 confirm 63 | Casp1 ASC ctr 53 | NALP3 yeast rt 62
CCN(CC)c1ccc2nc3ccccc3[n+](CC)c2c1	EBNA-1 inh 174, NLRP3 yeast inh 67, ZTA counter active | NALP3 confirm 73 | Casp1 ASC ctr inactive | NALP3 yeast rt 57
Cc1ccc(C(=O)Nc2ccc3nc(C)sc3c2)s1	none
CCOc1ccc(S(=O)(=O)NCCC(=O)NC2CCCCC2)cc1	none (no result: NALP1 yeast inh)
CCOC(=O)c1ccc2c(c1)NCc1cccc(OC)c1O2	NLRP3 yeast inh 54 | NALP3 confirm 63 | Casp1 ASC ctr inactive | NALP3 yeast rt inactive
CCCSc1nsc(NC(=O)Nc2ccc(F)cc2F)n1	NLRP3 yeast inh 51 | NALP3 confirm 51 | Casp1 ASC ctr inactive | NALP3 yeast rt inactive
CCOc1ccc(/C=C2\SC(=O)N(c3ccc(O)cc3)C2=O)cc1OC	none (no result: dFosB act, NALP1 yeast inh)
COc1ccc(CN2CCSc3sccc3C2=O)cc1	NLRP3 yeast inh 61 | NALP3 confirm 71 | Casp1 ASC ctr 69 | NALP3 yeast rt 65
CCOc1ccc(C(C)=O)cc1Cn1c(=O)oc2ccccc21	none
COc1ccc(CCNC(=O)c2ccc(OCC(=O)N3CCOCC3)c(OC)c2)cc1	none (no result: NALP1 yeast inh)
CC(=O)Nc1cccc(-c2cc(-c3c(Cl)cccc3Cl)no2)c1	NLRP3 yeast inh 52 (no result: NALP1 yeast inh) | NALP3 confirm inactive | Casp1 ASC ctr 53 | NALP3 yeast rt 52
O=C1c2ccsc2SCCN1Cc1ccc(Cl)cc1Cl	NLRP3 yeast inh 65 | NALP3 confirm 65 | Casp1 ASC ctr 77 | NALP3 yeast rt 66
CCOc1ccc(N2C=Nc3ccc(OCC)cc3C2)cc1	NLRP3 yeast inh 59 | NALP3 confirm 61 | Casp1 ASC ctr 60 | NALP3 yeast rt 51
COc1ccc2nc(N3C(=O)CNC3=S)sc2c1	NLRP3 yeast inh 67 (no result: NALP1 yeast inh) | NALP3 confirm inactive
CN1C(=O)C(N=Nc2ccc([N+](=O)[O-])cc2)SC1=S (configuration not stated)	none (no result: EBNA-1 inh, NLRP3 yeast inh, ZTA counter, PolyA inhibitor, NALP1 yeast inh)
O=C1C2N=NN(CC(=O)N3N=C(c4ccccc4)CC3c3ccc([N+](=O)[O-])cc3)C2C(=O)N1c1ccccc1 (configuration not stated)	NLRP3 yeast inh 54.7 (no result: dFosB act) | NALP3 confirm 71.1
COc1ccc(N2CCN(CC(=O)Nc3nc(C)cs3)CC2)cc1	none
Cc1ccc(OCCn2c(=S)[nH]c3ccccc32)c(C(C)C)c1	NLRP3 yeast inh 74.8 | NALP3 confirm 81.4 | Casp1 ASC ctr 55.6 | NALP3 yeast rt inactive
CCNC(=O)CSc1nnc(CN2CCCCCC2=O)n1-c1ccccn1	none
CCOc1ccc(-c2noc(CCC(=O)NC3CCCCC3)n2)cc1OC	none
Cn1c(SCc2nc(-c3ccc(Br)cc3)no2)nnc1-c1ccco1	NLRP3 yeast inh 58 | NALP3 confirm 71 | Casp1 ASC ctr 61 | NALP3 yeast rt inactive
Cc1ccc(S(=O)(=O)CC(=O)Nc2nc(C(C)(C)C)cs2)cc1	NLRP3 yeast inh 51 | NALP3 confirm 73 | Casp1 ASC ctr 61 | NALP3 yeast rt inactive
Cc1ccc(C(=O)N/C(=C\c2ccc3c(c2)OCO3)C(=O)Nc2ccc(C(=O)O)cc2)cc1	none
COC(=O)N/N=C/c1c(C)nn(-c2cccc(Cl)c2)c1Cl	none
